PubChem BioAssay (NCI)
Compounds without any hit were thinned out: in the full panel of roughly 83,000, 20% have a hit.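 Each cell line was grown in a 96-well plate and treated with one concentration of compound for 48 hours. Values below 10 were considered active.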 Unmarked numbers belong to inactive results. The source made the active and inactive calls.

Tested on: HL-60(TB) leukemia
Experiment: NCI-60 one-dose screen, 48 h (100 = growth as untreated, 0 = no growth, -100 = all killed)
Settings: 10 µM unless noted

| Compound | growth |
| --- | --- |
| C=C1C(=O)O[C@H]2[C@H]1CC/C(COC(=O)CSCC(=O)OC/C1=C/CC[C@@]3(C)O[C@H]3[C@H]3OC(=O)C(=C)[C@@H]3CC1)=C\CC[C@@]1(C)O[C@@H]21 | -42% (active) |
| BrC(Br)(Br)c1cnc2ccccc2n1 | -38.1% (active) |
| COc1ccc2sc3c(NCCO)nc4ccccc4c3c(=O)c2c1 | 104% |
| COc1cc(-c2nn(-c3cccc(NC(=O)c4ccc(N5CCOCC5)c(C(F)(F)F)c4)c3)cc2-c2ccncc2)ccc1Cl | -8.08% (active) |
| COc1cc(/C=C/c2cc(/C=C/c3ccc(O)c(OC)c3)n(C(N)=O)n2)ccc1O | -25.1% (active) |
| COc1ccccc1/C(C)=N/NC(=O)CSc1nc2ccccc2c(=O)n1Cc1ccc(S(N)(=O)=O)cc1 | 101% |
| O=C1Nc2ccccc2/C1=C\c1nc(-c2ccccc2)n2ccccc12 | 85.6% |
| Cc1cccc(-c2nc(N(C)c3ccc4ncsc4c3)c3ccccc3n2)n1 | 50.4% |
| CCCn1cnc2c(c1=N)C(c1ccc(F)cc1)c1sc3c(F)cccc3c1O2 (stereo unspecified) | 3.36% (active) |
| CCOC(=O)c1sc2nc(-c3cc4ccccc4o3)cc(-c3ccc(Cl)cc3)c2c1N | 108% |
| OC(c1cc2cc(Cl)ccc2c2cc(C(F)(F)F)ccc12)C1CCCCN1 (stereo unspecified) | -61.1% (active) |
| COc1cccc(N2CCN(CC(=O)N3CCN(c4nnc(-c5ccc(Cl)cc5)c(-c5ccc(Cl)cc5)n4)CC3)CC2)c1 | 20.6% |
| O=C(Nc1cccc(-n2cc(-c3ccncc3)c(-c3ccc(O)c(Cl)c3)n2)c1)c1cc(C(F)(F)F)cc(C(F)(F)F)c1 | 58.9% |
| CSc1nc2[nH]ncc2c(=O)[nH]1 | 114% |
| Cc1c(C(C)(C)O)cn2ncnc(Oc3ccc(NC(=O)Nc4ccc(Cl)c(C(F)(F)F)c4)c(F)c3)c12 | 63.1% |
| CC1CC(O)CC(C)(C)C1 (stereo unspecified) | 80.8% |
| Oc1c(I)cc(I)cc1CNCCN(Cc1ccccn1)Cc1ccccn1 | -31.5% (active) |
| N#Cc1c(-c2ccccc2)nc(SCC(=O)N2CCOCC2)[nH]c1=O | 55.9% |
| COc1cc(/C=C/C(=O)c2ccc(-n3cc(CN4CCN(c5cc6c(cc5F)c(=O)c(C(=O)O)cn6C5CC5)CC4)nn3)cc2)ccc1O | 90.3% |
| COC(=O)c1c2c(c(C)[n+]([O-])c1C)C(=O)C=CC2=O | -7.95% (active) |
| CS(=O)c1cccc(-c2ccc3nc(N)n(-c4ccc(C(F)(F)F)cc4)c(=O)c3c2)c1 (stereo unspecified) | 100% |
| Cc1nc2c(c(N3CCCc4ccccc43)n1)CCC2 | -42.3% (active) |
| CCC(C)(c1cc(C(C)(C)C)c(O)c(C(C)(C)C)c1)c1cc(C(C)(C)C)c(O)c(C(C)(C)C)c1 | 99.3% |
| CCCCCCCCCCCCCCCCCCOc1ccccc1CC(=O)NCC[N+]1(C)CCCCC1 | 41.8% |
| O=C1Nc2ccc(F)cc2/C1=C/c1nc(-c2ccc(F)cc2)n2ccccc12 | 103% |
| CN1CC=C(c2cc(NC(=O)Nc3ccc(Oc4ccnc(NC(=O)C5CC5)c4)c(F)c3)cc(C(F)(F)F)c2)CC1 | -18.3% (active) |
